# Results filed as inconclusive are left out. Activity calls are given as the source filed them. Unless noted, the call rests on the fitted dose curve; in most records, active means well fitted cell-killing curve with a large enough effect; inconclusive means small, poorly fitted or top-dose-only effect, or effect the other way; inactive means no such curve, though single readings can be large or run the other way.
# Key:
# [1] = Quantitative High-Throughput drug screen in 47 multiple myeloma cell lines against the NCATS MIPE library collection: PCM6_Riken cell viability assay (AID 1919870); further: nearly all actives have a fitted effect of over 30% in size; further: potency means the concentration at half of the fitted maximal effect
# Method in brief: (§1)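 500 cells/well; MIPE 4.0 drugs pin-transferred; 48 h, 37C, 5% CO2. CellTiter-Glo, 5 min RT, luminescence. Controls: DMSO 100%, media 0%.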
# [2] = Quantitative High-Throughput drug screen in 47 multiple myeloma cell lines against the NCATS MIPE library collection: RPMI8226_ATCC cell viability assay (AID 1919871); further: nearly all actives have a fitted effect of over 30% in size; further: potency means the concentration at half of the fitted maximal effect
# Method in brief: as §1
# [3] = Quantitative High-Throughput drug screen in 47 multiple myeloma cell lines against the NCATS MIPE library collection: OPM2_DSMZ cell viability assay (AID 1919872); further: nearly all actives have a fitted effect of over 30% in size; further: potency means the concentration at half of the fitted maximal effect
# Method in brief: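 Approved and investigational drugs from MIPE 4.0 were added by pin tool to 500 cells per well. After 48 hours at 37C, ATP-based CellTiter-Glo luminescence indicated remaining viability.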
# [4] = Quantitative High-Throughput drug screen in 47 multiple myeloma cell lines against the NCATS MIPE library collection: KMS11_JCRBsus cell viability assay (AID 1919873); further: nearly all actives have a fitted effect of over 50% in size; further: potency means the concentration at half of the fitted maximal effect
# Method in brief: as §1
# [5] = qHTS drug screen for cell cycle checkpoint inhibitors in PARPi-resistant BRCA-mutant ovarian cancer cell lines. (AID 1963452; calls by dose curve); details: PEO1/OlaR viability, CellTiter-Glo luminescence, 96 h, stronger effect = lower value
# Method in brief: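 PEO1, PEO4 and PEO1/OlaR ovarian cancer cells, 600 per well, exposed 96 h at 37C to a dilution series. Viability read by CellTiter-Glo luminescence, normalized to DMSO and empty wells; activity summarized as Z-AUC.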
# [6] = qHTS for identification of novel therapeutic agents for treatment of microphthalmiaassociated transcription factor (MiT) renal cell carcinoma (RCC) (AID 1963991; calls by dose curve; further: potency means the concentration at half of the fitted maximal effect); details: CellTiter-Glo, 48 h; for z-score: stronger effect = lower value
# Method in brief: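 Viability of three TFE3-fusion renal carcinoma lines measured by CellTiter-Glo after 48 h treatment with each of 1912 compounds at 11 concentrations. Responses scaled between DMSO (100%) and empty wells (0%) before curve fitting.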
# [7] = Quantitative High-Throughput drug screen in 47 multiple myeloma cell lines against the NCATS MIPE library collection: KMS28BM_JCRB cell viability assay (AID 1919874); further: nearly all actives have a fitted effect of over 35% in size; further: potency means the concentration at half of the fitted maximal effect
# Method in brief: as §1
# [8] = measured here: PEO1 parental Z-AUC
# [9] = TFE3-RCC UOK109 viability, measured here: UOK109 Z-AUC
# [10] = TFE3-RCC viability, measured here: UOK124 Z-AUC
# [11] = TFE3-RCC viability, measured here: UOK145 Z-AUC
Structure (SMILES),Potency [1],Potency [2],Potency [3],Potency [4],Z-AUC [5],"Z-AUC [5, 8]",Z-AUC ([5]; measured here: PEO4 Z-AUC),Potency ([6]; TFE3-RCC UOK109 viability),"z-score [6, 9]","z-score [6, 10]","z-score [6, 11]",Potency [7]
Cc1ccccc1-n1c(Cn2ncc3c(N)ncnc32)nc2cccc(C)c2c1=O,0.296 µM (active),8.33 µM (active),8.33 µM (active),1.05 µM (active),-0.794 (inactive),-0.62,-0.742,0.0526 µM (active),-1.3,-1.03,-1.02,–
COc1cc([C@@H]2c3cc4c(cc3[C@@H](O)C3COC(=O)C32)OCO4)cc(OC)c1O (stereo partly drawn),0.0469 µM (active),0.118 µM (active),0.0418 µM (active),0.0093 µM (active),–,–,–,0.0418 µM (active),-1.65,-1.93,-1.12,0.0033 µM (active)
CC1=NN=C(c2ccc(N)cc2)c2cc3c(cc2C1)OCO3,inactive,inactive,inactive,inactive,–,–,–,–,0.644,0.871,0.714,inactive
O=C(NCC1CCOCC1)c1cnc(Nc2ccc(Cl)cc2Cl)nc1C(F)(F)F,5.9 µM (active),inactive,inactive,inactive,1.22 (inactive),0.764,1.04,–,–,–,–,inactive
CC(C)(C)c1cc(C=C(C#N)C#N)cc(Br)c1O,18.7 µM (active),–,–,–,–,–,–,–,–,–,–,–
O=C(N[C@H]1CN2CCC1CC2)c1ccc(Cl)cc1,8.33 µM (active),inactive,inactive,–,–,–,–,–,–,–,–,inactive
COc1ccc(C(=O)c2c(C)n(CCN3CCOCC3)c3cc(I)ccc23)cc1,11.8 µM (active),18.7 µM (active),26.4 µM (active),23.5 µM (active),-0.298 (inactive),-0.515,-0.461,–,–,–,–,–
CC(=O)O[C@@]12CO[C@H]1C[C@H](O)[C@@]1(C)C(=O)[C@H](O)C3=C(C)[C@@H](O)C[C@@](O)([C@@H](OC(=O)c4ccccc4)[C@@H]21)C3(C)C,3.32 µM (active),2.96 µM (active),9.35 µM (active),2.35 µM (active),–,–,–,–,–,–,–,–
CN[C@@H]1Cc2cccc3[nH]c(=O)n(c23)C1,inactive,inactive,inactive,inactive,1.45 (inactive),1.4,1.34,–,–,–,–,inactive
COc1ccc(CC2NCCc3cc(OC)c(OC)cc32)cc1OC (stereo not drawn),8.33 µM (active),inactive,inactive,inactive,–,–,–,–,0.368,0.055,0.8,inactive
COC[C@H]1OC(=O)c2coc3c2[C@@]1(C)C1=C(C3=O)[C@@H]2CC[C@H](O)[C@@]2(C)C[C@@H]1OC(C)=O,3.72 µM (active),2.96 µM (active),1.87 µM (active),1.66 µM (active),–,–,–,–,–,–,–,9.35 µM (active)
CN(C)NC(=O)CCC(=O)O,20.9 µM (active),inactive,inactive,inactive,–,–,–,–,0.632,0.666,-0.178,–
O=c1[nH]c2ccc(Cl)cc2c(N[C@@H]2CN3CCC2CC3)c1-c1nc2ccccc2[nH]1,0.166 µM (active),5.9 µM (active),5.9 µM (active),0.235 µM (active),-1.21 (inactive),-1.35,-1.24,3.72 µM (active),-0.938,-2.71,-1.04,1.32 µM (active)
CCN1C[C@]2(OC(=O)c3ccccc3NC(C)=O)CC[C@H](OC)[C@@]34[C@H]5CC6[C@@H](OC)C[C@](O)(C(C[C@@H]23)[C@@H]14)[C@@]5(O)[C@@H]6OC,inactive,inactive,inactive,inactive,0.577 (inactive),1.09,1.24,–,0.543,0.783,0.781,inactive
COc1ccc2c(c1)[C@]13CCCCC1C(C2)N(C)CC3 (stereo partly drawn),inactive,inactive,inactive,inactive,–,–,–,–,-0.129,0.851,0.444,–
CC(C)(O)C(=O)Nc1ccc([N+](=O)[O-])c(C(F)(F)F)c1,8.33 µM (active),inactive,inactive,–,1.27 (inactive),0.567,0.85,–,–,–,–,–
CCc1c(C(=O)C(N)=O)c2c(OCC(=O)O)cccc2n1Cc1ccccc1,–,inactive,inactive,inactive,0.107 (inactive),0.125,0.188,–,-0.00568,0.644,-1.8,inactive
CC(N[C@H]1C[C@H]1c1ccccc1)c1ccc2c(c1)OCCO2 (stereo partly drawn),–,inactive,inactive,inactive,–,–,–,–,0.542,0.0589,0.597,inactive
